In PubChem BioAssay (Tox21) one finds Potency data, which are given here for 40 compounds.

Inconclusive results are not listed. Entries that show only a call come without a potency. A structure can be active in one record and inactive in another. Activity calls are given as the source filed them. Calls come from the whole dose curve.
Potency is the fitted concentration of half-maximal effect.

A short description of the test: p53 small molecule agonists, cell-based qHTS assay with rat liver microsomes: qHTS cell viability counter screen (AID 1963580). Note: nearly all actives have a fitted effect of over 45% in size. As to conditions: p53RE-bla HCT-116 + rat microsomes, ATP viability, 16 h; series mostly up to 66 µM. The source says: National Center for Advancing Translational Sciences [NCATS]
Division of Preclinical Innovation [DPI]
U.S. Environmental Protection Agency [EPA]
National Institutes of Environmental Health Sciences [NIEHS]
National Toxicology Program [NTP]
U.S. Food and Drug Administration [FDA]
p53, a tumor suppressor protein, is activated following cellular insult, including DNA damage and other cellular stresses. The activation of p53 regulates cell fate by inducing DNA repair, cell cycle arrest, apoptosis, or cellular senescence. The activation of p53, therefore, is a good indicator of DNA damage and other cellular stresses. The CellSensor p53RE-bla HCT-116 cell line contains a stably integrated beta-lactamase reporter gene under control of the p53 response elements. The activation of the reporter gene under culture conditions can be detected by fluorescence intensity. This cell line was used to screen the Tox21 10K compound library in the condition of presence of rat liver microsomes and to identify agonists that activate the p53 signaling pathway after in vitro metabolic activation (Ooka et al., Archive of Toxicology 96:1975-1987, 2022). The cytotoxicity of the Tox21 compound library against the p53 RE-bla HCT-116 cell line was tested in parallel by measuring the intra cellular ATP content in the same wells.
Tox21 Assay Protocol Summary:
The p53RE-bla cells were dispensed at 4,000cells/3ul/well in 1536-well black-clear bottom plates. After the assay plates were incubated at 37 C, 5% CO2 incubator for 5 hours, 23 nL of compounds dissolved in DMSO, positive controls or DMSO only was transferred to the assay plate. Following compound addition, 3 uL of rat liver microsomes (Molecular Toxicology, Boone, NC) at final concentration of 0.5 mg/mL and 1uL of B-Nicotinamide adenine dinucleotide 2'-phosphate (NADPH) at final concentration of 0.5 mg/mL were transferred to the assay plate. The plates were incubated at 37 C for 16 hours. 1 uL of LiveBLAzer detection mixture was added to each well and the plates were incubated at room temperature in the dark for 2 h. Fluorescence intensity at 460 and 530 nm emission and 405 nm excitation were measured by an Envision plate reader. For cell viability readout that measures cytotoxicity, 4 ul/well of CellTiter-Glo reagent was added into the assay plates using a Flying Reagent Dispenser. After 30 min incubation at room temperature, the luminescence intensity in the plates was measured using a ViewLux plate reader.
(Quantitative high-throughput screening tests each substance at several concentrations.)
Turning to `C#C[C@]1(O)CC[C@H]2[C@@H]3CCc4cc(O)ccc4[C@H]3CC[C@@]21C`, the Potency entry is “inactive”.

Turning to `COC(=O)C1CCC(C(=O)OC)CC1` (stereo not given), the Potency entry was “inactive”.

Take `OC1C(O)C(O)C(O)C(O)C1O` (stereo not given): the Potency entry was “inactive”.

`CC(C)(CO)COC(=O)C(C)(C)CO`: the Potency result is “inactive”.

As for `O=CCCCC=O`, the Potency result is “inactive”.

`Cc1c(OCC(F)(F)F)ccnc1CS(=O)c1nc2ccccc2[nH]1` (stereo not given): the Potency entry was “inactive”.

As for `CC(=O)OC[C@H]1O[C@@](COC(C)=O)(O[C@H]2O[C@H](COC(C)=O)[C@@H](OC(C)=O)[C@H](OC(C)=O)[C@H]2OC(C)=O)[C@@H](OC(C)=O)[C@@H]1OC(C)=O`, the Potency result is “inactive”.

Regarding `Oc1ccc(Cc2ccccc2O)cc1`, the Potency was 36.8 µM (active) and inactive.

On to `Cc1ccc(S(=O)(=O)NC(=O)NN2CCCCCC2)cc1`, for which the Potency entry was “inactive”.

On to `Brc1cc(Oc2cc(Br)c(Br)c(Br)c2Br)c(Br)c(Br)c1Br`, for which the Potency result was “inactive”.

Regarding `CCOCCOCCO`, the Potency result is “inactive”.

Consider `COC(=O)CCC(=O)OC`, for which the Potency entry is “inactive”.

With `CC(=O)OCC(COC(C)=O)OC(C)=O`, the Potency result is “inactive”.

In the case of `CCCCC(CC)COC(=O)c1ccc(N(C)C)cc1` (stereo not given), the Potency result is “inactive”.

In the case of `CCCNC(=O)NS(=O)(=O)c1ccc(Cl)cc1`, the Potency entry is “inactive”.

With `O=C(O)c1ccc(S(=O)(=O)N(Cl)Cl)cc1`, the Potency result was “inactive”.

On to `CS(=O)(=O)OCCCCOS(C)(=O)=O`, for which the Potency result is “inactive”.

Take `CCc1cccc2c3c([nH]c12)C(CC)(CC(=O)O)OCC3` (stereo not given): the Potency result is “inactive”.

With `CCc1nc(N)nc(N)c1-c1ccc(Cl)cc1`, the Potency result was “inactive”.

For `COC(C)COC(C)COC(C)CO` (stereo not given), the Potency entry was “inactive”.

For `CCCCCCCC=O`, the Potency result is “inactive”.

Consider `O=Nc1ccc(O)cc1`, for which the Potency entry was “inactive”.

Regarding `O=C1NC(=O)c2ccccc21`, the Potency entry was “inactive”.

As for `C/C=C/c1ccc(OCC)c(O)c1`, the Potency entry was “inactive”.

As to `C=CC(C)(CCC=C(C)C)OC(C)=O` (stereo not given), the Potency entry was “inactive”.

As to `CCCCCCCCCCCO`, the Potency result was “inactive”.

Turning to `Oc1ccc(Cl)cc1Cc1cc(Cl)ccc1O`, the Potency is 41.5 µM (active) and inactive.

Regarding `OCCOCCN1CCN(C(c2ccccc2)c2ccc(Cl)cc2)CC1` (stereo not given), the Potency result is “inactive”.

In the case of `NC(N)=S`, the Potency entry was “inactive”.

Consider `O=C(O)CS`, for which the Potency entry was “inactive”.

Consider `O=C(c1ccccc1)c1ccc(O)c(O)c1O`, for which the Potency entry is “inactive”.

As for `N[C@@H](Cc1cc(I)c(Oc2cc(I)c(O)c(I)c2)c(I)c1)C(=O)O`, the Potency result is “inactive”.

Consider `CCCCCCCCCC(=O)O`, for which the Potency entry was “inactive”.

In the case of `Nc1ccc(S(=O)(=O)c2ccc(N)cc2)cc1`, the Potency result was “inactive”.

On to `c1ccc2cc3ccccc3cc2c1`, for which the Potency entry is “inactive”.

In the case of `Cc1cc(C)c(O)c(C)c1`, the Potency result was “inactive”.

As for `O=C(CC(C(=O)OC1CCCCC1)S(=O)(=O)O)OC1CCCCC1` (stereo not given), the Potency entry is “inactive”.

On to `NCCCCCCN`, for which the Potency entry is “inactive”.

`C[C@]12CC[C@@H]3c4ccc(O)cc4C[C@@H](CCCCCCCCCS(=O)CCCC(F)(F)C(F)(F)F)[C@H]3[C@@H]1CC[C@@H]2O` (stereo not given in full): the Potency result is “inactive”.

Turning to `CCN(CC)CCOC(=O)c1ccc(N)cc1`, the Potency result was “inactive”.
